Consider 48 compounds from PubChem BioAssay AID720706 (Broad Institute, 2013).

The structures appear in SMILES notation. About 5,500 (1.6%) of roughly 350,000 compounds were called active.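 Rule for the calls: active = significant combined selectivity score with lowered wild-type GFP, culture density cut under 30%, mutant RFP and density less affected; inactive = any of these conditions unmet.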 The list comes from a sample in which actives are over-represented; it also holds similar structures and randomly drawn compounds.

The assay in a line: reduced GFP signal of wild-type E. coli, primary screen, bacterial rRNA inhibitor project, GFP/RFP fluorescence, OD600, single point (AID 720706). The conditions noted are these: E. coli WT GFP vs humanized-ribosome RFP mutants, 24 h; GFP signal change (wild-type ribosome): stronger effect = lower value, DMSO median 0, no signal -100; OD600 change: measured here: OD600 growth, DMSO median 0, no signal -100; RFP signal change: measured here: RFP humanized mutant strains, DMSO median 0, no signal -100, concentration not given here.
As to `COc1ccc(CN(C)C[C@@H]2Oc3ccc(NC(=O)NC(C)C)cc3C(=O)N([C@@H](C)CO)C[C@H]2C)cc1`, the GFP signal change (wild-type ribosome) is 1.14% (inactive), the OD600 change was 10.5% and the RFP signal change was -0.455%.

For the compound `CCC(C)N(C)C1CCN(C(=S)Nc2ccc(OC)cc2)CC1` (centres undefined), the GFP signal change (wild-type ribosome) is 6.68% (inactive), the OD600 change worked out at -2.86% and the RFP signal change was -3.62%.

Take `COc1ccc(-c2cc3nc(NCCOc4ccccc4)ccn3n2)cc1`: the GFP signal change (wild-type ribosome) was -7.79% (inactive), the OD600 change is -16.3% and the RFP signal change is 16.5%.

Regarding `Cc1ccccc1-c1ccc2c(c1)O[C@@H](CN(C)C(=O)Nc1ccc(F)cc1)[C@H](C)CN([C@@H](C)CO)S2(=O)=O`, the GFP signal change (wild-type ribosome) is -3.25% (inactive), the OD600 change was -11.6% and the RFP signal change amounted to -1.01%.

As to `CCCNC(=O)N1CC(=O)N2[C@H](C1)[C@@H](c1ccc(C#Cc3ccccc3)cc1)[C@@H]2CO`, the GFP signal change (wild-type ribosome) is -41.7% (inactive), the OD600 change was -70.4% and the RFP signal change is -0.11%.

`CCn1c(C)c(C)c2cc(C(=O)N3CCN(c4cccc(C)c4C)CC3)ccc21`: the GFP signal change (wild-type ribosome) was 13.4% (inactive), the OD600 change was -10.1% and the RFP signal change is 8.15%.

Regarding `O=[N+]([O-])c1cccc(/C([O-])=C(/C(=S)Nc2ccccc2F)[n+]2ccccc2)c1`, the GFP signal change (wild-type ribosome) was 4.97% (inactive), the OD600 change came out at 13.1% and the RFP signal change was 6.65%.

On to `Cc1ccc(-n2c(C)cc(C(=O)CN3C(=O)C(=O)N(C4CCCC4)C3=O)c2C)cc1`, for which the GFP signal change (wild-type ribosome) is -12.3% (inactive), the OD600 change worked out at -20.5% and the RFP signal change was 24%.

Consider `COc1ccc2c3c(n(C)c2c1)[C@H](CO)NCC31CN(S(=O)(=O)c2cccc(C)c2)C1`, for which the GFP signal change (wild-type ribosome) was -0.56% (inactive), the OD600 change was -33% and the RFP signal change came out at 8.22%.

Turning to `CNC[C@H]1Oc2ncccc2C(=O)N(C)C[C@@H]1C`, the GFP signal change (wild-type ribosome) was 2.83% (inactive), the OD600 change was 2.62% and the RFP signal change is -0.315%.

In the case of `CCCn1c(=S)[nH]c2ccc(C(F)(F)F)cc21`, the GFP signal change (wild-type ribosome) was -39% (active), the OD600 change was -18.3% and the RFP signal change was found to be -4.67%.

With `CN(C)C(=O)c1coc2nc3ccccc3nc12`, the GFP signal change (wild-type ribosome) was 12.4% (inactive), the OD600 change was 6.11% and the RFP signal change was -0.0205%.

On to `C[C@H](CO)N1C[C@H](C)[C@H](CN(C)C(=O)C2CCOCC2)Oc2ncc(C#Cc3ccccc3F)cc2C1=O`, for which the GFP signal change (wild-type ribosome) was 4.96% (inactive), the OD600 change was 16.6% and the RFP signal change was -0.455%.

On to `COC(=O)C1=C(C)N(Cc2ccc(C(F)(F)F)cc2)C(=NCc2ccccc2)NC1c1ccccc1C(F)(F)F` (centres undefined), for which the GFP signal change (wild-type ribosome) is -44.7% (inactive), the OD600 change was -75.3% and the RFP signal change was -10.2%.

Consider `C[C@@H]1CN([C@H](C)CO)C(=O)c2ccccc2-c2ccccc2CO[C@H]1CN(C)S(=O)(=O)c1ccsc1`, for which the GFP signal change (wild-type ribosome) is -0.618% (inactive), the OD600 change was -1.1% and the RFP signal change worked out at -2.79%.

As to `CC(C)(C)C(=O)/C(C#N)=C/c1ccc(O)cc1`, the GFP signal change (wild-type ribosome) was 19.8% (inactive), the OD600 change is 5.69% and the RFP signal change was -9.62%.

For `Cc1ccc(C)c(NC(=O)c2cc(-c3cc(C)cc(C)c3O)n[nH]2)c1`, the GFP signal change (wild-type ribosome) is -26.5% (active), the OD600 change worked out at -6.64% and the RFP signal change was found to be -4.96%.

Take `Oc1ccc(-n2nnnc2SCc2c(F)cccc2Cl)cc1`: the GFP signal change (wild-type ribosome) was -53.5% (inactive), the OD600 change is -72.8% and the RFP signal change is -14.2%.

As for `C[C@@H](NC(=O)C[C@@H]1CC[C@H](NC(=O)Cc2ccccn2)[C@H](CO)O1)c1ccccc1`, the GFP signal change (wild-type ribosome) is 1.1% (inactive), the OD600 change was found to be -1.33% and the RFP signal change is 0.264%.

As for `C[C@H](CO)N1C[C@H](C)[C@H](CN(C)CC2CCCCC2)Oc2ccc(NC(=O)CCCCCC(=O)Nc3ccccc3N)cc2C1=O`, the GFP signal change (wild-type ribosome) was 3.67% (inactive), the OD600 change is 1.29% and the RFP signal change amounted to 2.33%.

With `CC(C)CNS(=O)(=O)c1ccc(CCC(=O)NCc2ccc(Cl)cc2)cc1`, the GFP signal change (wild-type ribosome) is 10.8% (inactive), the OD600 change was determined as 11.2% and the RFP signal change is -2.51%.

Regarding `COc1ccc(NS(=O)(=O)c2ccc(Oc3c(C#N)cccc3C#N)cc2)cc1`, the GFP signal change (wild-type ribosome) is -33% (active), the OD600 change is -6.7% and the RFP signal change was -3.93%.

On to `OCCN(Cc1ccccc1)Cc1ccc(Cl)cc1`, for which the GFP signal change (wild-type ribosome) is -23% (active), the OD600 change was -9.66% and the RFP signal change was 0.44%.

With `COc1ccc(NC(=O)Nc2cccc3c2O[C@@H](CN(C)S(=O)(=O)c2cn(C)cn2)[C@H](C)CN([C@@H](C)CO)C3=O)cc1`, the GFP signal change (wild-type ribosome) is -1.33% (inactive), the OD600 change is -1.5% and the RFP signal change was -0.415%.

`COc1ccc(Cn2c(=O)oc3ccccc32)cc1`: the GFP signal change (wild-type ribosome) was -5.68% (inactive), the OD600 change is 1.5% and the RFP signal change stood at 2.85%.

Regarding `Cc1ccccc1NC(=S)NC(=O)Cc1ccc(Cl)cc1`, the GFP signal change (wild-type ribosome) is -31.6% (active), the OD600 change is -2.94% and the RFP signal change was determined as 1.01%.

For `Cc1ccc(S(=O)(=O)NCCC(c2ccccc2)c2ccccc2)cc1C(=O)O`, the GFP signal change (wild-type ribosome) is -40.5% (active), the OD600 change is -24.2% and the RFP signal change was -13.9%.

Regarding `CC(=O)c1cccc(NC(=O)C2CCN(C(=O)c3ccccc3Cl)CC2)c1`, the GFP signal change (wild-type ribosome) is 0.045% (inactive), the OD600 change was 1.11% and the RFP signal change was 1.46%.

On to `CN(C(=O)CN1C(=O)/C(=C/c2ccc(Cl)cc2)SC1=S)C1CCS(=O)(=O)C1` (centres undefined), for which the GFP signal change (wild-type ribosome) was 15.8% (inactive), the OD600 change was 11% and the RFP signal change was 0.337%.

Take `COC(=O)C[C@@H]1CC[C@H]2[C@@H](COC[C@H](O)CN2C(=O)Nc2ccccc2OC)O1`: the GFP signal change (wild-type ribosome) was -0.973% (inactive), the OD600 change is 5.6% and the RFP signal change is 2.71%.

`CO[C@H]1CN(C)C(=O)c2ccc(NC(=O)CC(F)(F)F)cc2OC[C@@H](C)N(C(=O)c2ccccc2F)C[C@@H]1C`: the GFP signal change (wild-type ribosome) is 3.23% (inactive), the OD600 change was determined as 1.55% and the RFP signal change was 3.46%.

Regarding `CCn1c(O)c(N=NC(=O)c2cccc(S(=O)(=O)N3CCCCC3)c2)c2ccccc21`, the GFP signal change (wild-type ribosome) is -23.6% (active), the OD600 change is -16.1% and the RFP signal change amounted to -4.79%.

For the compound `COc1cccc(NC(=O)CN(C)C(=O)c2cc(C3CC3)nn2-c2ccccc2)c1`, the GFP signal change (wild-type ribosome) is -29.5% (inactive), the OD600 change is -27.8% and the RFP signal change is -7.04%.

Regarding `O=C(NCCc1c[nH]c2ccccc12)c1cccc(Br)c1`, the GFP signal change (wild-type ribosome) is -23% (active), the OD600 change is -17% and the RFP signal change is 3.38%.

Consider `CCc1c(C)c2ccc(OC3CCCCC3=O)cc2oc1=O` (centres undefined), for which the GFP signal change (wild-type ribosome) is 1.77% (inactive), the OD600 change was -3.25% and the RFP signal change came to 1.07%.

With `CCOc1ccccc1NC(=O)C1CCN(S(=O)(=O)c2c(C)nn(C)c2C)CC1`, the GFP signal change (wild-type ribosome) is 3.06% (inactive), the OD600 change is -0.4% and the RFP signal change was -2.77%.

For `CCc1ccccc1OCC(=O)Nc1ccc2c(c1)OCCO2`, the GFP signal change (wild-type ribosome) is -18.9% (inactive), the OD600 change is -29.9% and the RFP signal change is 1.18%.

In the case of `CCOc1ccccc1CNS(=O)(=O)c1cc(-c2cc(C)no2)ccc1C`, the GFP signal change (wild-type ribosome) is -6.17% (inactive), the OD600 change is -29.1% and the RFP signal change was -15.4%.

Consider `S=C(NN=Cc1ccccn1)Nc1ccccn1`, for which the GFP signal change (wild-type ribosome) is -3.3% (inactive), the OD600 change was 1.4% and the RFP signal change is -6.11%.

For `COc1ccc(-c2nn(-c3ccccc3)cc2/C=C\C(=O)N2CCOCC2)cc1[N+](=O)[O-]`, the GFP signal change (wild-type ribosome) was -3.42% (inactive), the OD600 change was 3.96% and the RFP signal change was determined as -1.95%.

With `O=C(Nc1nnc(Cc2ccccc2)s1)c1cnccn1`, the GFP signal change (wild-type ribosome) was 13.9% (inactive), the OD600 change worked out at 13.3% and the RFP signal change worked out at 1.31%.

Turning to `O=C(C[C@H]1C[C@H]2c3cc(NC(=O)C4CCOCC4)ccc3O[C@H]2[C@@H](CO)O1)NCC1CC1`, the GFP signal change (wild-type ribosome) is 2.89% (inactive), the OD600 change is 8.38% and the RFP signal change was -2.18%.

Turning to `CC(=O)Nc1ccc2c(c1)CC(=O)N(C)C[C@H](C)[C@H](CN(C)S(C)(=O)=O)O2`, the GFP signal change (wild-type ribosome) was 0.68% (inactive), the OD600 change stood at 1.91% and the RFP signal change was 0.168%.

`Cc1noc(C)c1NC(=O)N(C)C[C@@H]1Oc2ccc(NC(=O)Nc3ccc(F)cc3)cc2C(=O)N([C@H](C)CO)C[C@@H]1C`: the GFP signal change (wild-type ribosome) was 1.48% (inactive), the OD600 change was 1.88% and the RFP signal change is -0.103%.

Take `O=C(O)Cc1ccc(NC(=O)Nc2cccc3ccccc23)cc1`: the GFP signal change (wild-type ribosome) was -0.412% (inactive), the OD600 change was 0.56% and the RFP signal change turned out to be -3.8%.

`COc1ccc(C(C)=O)cc1COc1ccc(Cl)c(C)c1`: the GFP signal change (wild-type ribosome) was -21% (active), the OD600 change is 2.55% and the RFP signal change was 1.65%.

Regarding `O=C(O)c1ccc(-n2nc(-c3ccccc3)c3ccccc3c2=O)cc1`, the GFP signal change (wild-type ribosome) is 2.07% (inactive), the OD600 change was -9.56% and the RFP signal change is -1.61%.

In the case of `C[C@@H]1CN([C@H](C)CO)C(=O)c2cc(-c3ccc(F)cc3)cnc2O[C@@H]1CN(C)Cc1ccc(C(=O)O)cc1`, the GFP signal change (wild-type ribosome) was -4.64% (inactive), the OD600 change is 1.8% and the RFP signal change was -8.48%.
